# Experimental data published in PubChem BioAssay AID686979 (National Center for Advancing Translational Sciences (NCATS), 2013).
# The campaign covered roughly 420,000 compounds. About 50,000 (12%) were called active. Roughly 26% stayed inconclusive and do not appear here. Many of the other results were omitted from the sample, so actives are more common in it than they were. Values without a mark were called inactive. The call rests on the fitted dose curve; in most records, active means well fitted inhibition curve with a large enough effect; inconclusive means small, poorly fitted or top-dose-only effect; inactive means flat fitted curve, though single readings scatter.
# Assay: qHTS for Inhibitors of human tyrosyl-DNA phosphodiesterase 1 (TDP1): qHTS in cells in presence of CPT; further: nearly all actives have a fitted effect of over 55% in size
# Settings: chicken DT40 Tdp1-/-;hTDP1 cells + 20 nM CPT, ATP luminescence, 48 h; series mostly up to 46.2 µM; activity change, negative = growth inhibition: at the top concentration
# Procedure, shortened: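 Chicken DT40 Tdp1-/- cells complemented with human TDP1, 400 cells/well, exposed to compounds plus 20 nM camptothecin for at least 48 h at 37 C; viability read as ATP content by CellTiter-Glo luminescence.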
# On the % scale 0 is the no-effect control and ±100 the full control effect; potency means the concentration at half of the fitted maximal effect.
Structure (SMILES),"activity change, negative = growth inhibition [%]",Potency
CCOc1cc(C(=O)O)ccc1OCCOc1ccccc1,11.7,–
C=C(C)Cn1c(N2CCCC2)nc2c1c(=O)[nH]c(=O)n2C,0.866,–
Cc1cccc(NC(=O)C(C)SCc2ccccc2)c1 (centres undefined),-16.9,–
CC/C(Cc1ccccc1)=N/NC(=O)CCn1nnc2ccccc21,13.6,–
O=C(Nn1cnc2ccccc2c1=O)c1ccccc1,8.35,–
COc1ccc(CC(=O)Nc2ccc3c(c2)CCC3)cc1S(=O)(=O)N1CCOCC1,-14.9,–
CC(C)(C)c1ccc(CCC2OCC(CN3CCOCC3)O2)cc1 (centres undefined),–,20.6 µM (active)
O=C(Cn1nnc2ccccc2c1=O)Nc1cc(C(F)(F)F)ccc1N1CCOCC1,-19.8,–
Cc1ccccc1C(=O)O,2.84,–
COc1ccc(NC(=O)CSc2nnc(-c3nnn(-c4ccc(F)cc4)c3C)o2)cc1,0.559,–
COc1ccc(CCC(=O)c2ccc(OC)cc2)cc1,3.92,–
Cc1ccc(S(=O)(=O)/N=C(\N)c2ccc(F)cc2)cc1,7.94,–
CCCCn1c(N)c(N(CCC(C)C)C(=O)COC(=O)c2ccc(CC)cc2)c(=O)[nH]c1=O,-20.8,–
CCC(=O)NCCc1nc2ccccc2n1CC,16,–
O=C(O)Cc1ccc(NCc2ccccc2Cl)cc1,-0.43,–
NS(=O)(=O)c1ccc(NC(=O)CSc2nnc3c(n2)[nH]c2ccccc23)cc1,-21.2,–
CC(=O)c1c(C)[nH]c(C(=O)OCC(=O)Nc2cc(S(=O)(=O)N3CCCCC3)ccc2C)c1C,0.51,–
COc1cccc(-c2nnc(NC(=O)c3ccc(S(=O)(=O)N(CC(C)C)CC(C)C)cc3)o2)c1,–,3.66 µM (active)
CCCNC(=S)N1CCC(NC(=O)C23CC4CC(CC(C4)C2)C3)CC1,-18.2,–
COc1ccc(N2CCN(C(=O)CSCc3nc(-c4ccccc4Cl)oc3C)CC2)cc1,–,14.6 µM (active)
Cc1cc(C)cc(NC(=O)Cn2c(=O)c3ccccc3n3nncc23)c1,9.23,–
NS(=O)(=O)c1ccc(CNC(=O)c2cccc(Oc3ccccc3)c2)cc1,-12.6,–
O=C(CCNC(=O)c1ccc(Br)cc1)NCCCc1ccccc1,-23.6,–
O=C(C[C@H]1C[C@H]2c3cc(NS(=O)(=O)c4ccc(F)cc4)ccc3O[C@H]2[C@H](CO)O1)NCc1cc(F)ccc1F,–,16.4 µM (active)
Cc1ccc2oc3c(c(=O)c2c1)C(c1ccc(O)cc1)N(Cc1ccc2c(c1)OCO2)C3=O (centres undefined),–,14.6 µM (active)

Structure (SMILES),"activity change, negative = growth inhibition [%]",Potency
CCOc1ccc(-c2nc(N)ncc2-c2ccccc2OC)c(O)c1,–,20.6 µM (active)
O=C(NC1CC(=O)N(c2ccccc2)C1)c1ccco1 (centres undefined),9.32,–
COc1ccc(N2CCN(Cc3nnc(-c4ccccc4)o3)CC2)cc1,-12.2,–
Cc1cc(C(=O)Nc2nnc(C3CC3)s2)c(C)s1,1.29,–
CCOC(=O)c1cnc(-n2nc(C)cc2C)nc1Nc1cccc(C(C)=O)c1,–,16.4 µM (active)
O=C(O)c1ccc([N+](=O)[O-])cc1Sc1ccsc1,-11.6,–
O=C(NC(Cc1ccccc1)C(=O)N1CCCC(C(F)(F)F)C1)c1ccccc1 (centres undefined),-9.26,–
Cn1cnc([N+](=O)[O-])c1Sc1n[nH]c(N)n1,-7.25,–
CC1CCCCC1NC(=O)Cn1cnc2c1c(=O)n(C)c(=O)n2C (centres undefined),-10.2,–
O=C1NNC(c2ccccc2)=N/C1=C\c1ccc(Cl)cc1,8.6,–
CCCCCN(C(=O)CCC(=O)OCCOc1ccc(OC)cc1)c1c(N)n(CCCC)c(=O)[nH]c1=O,-25.6,–
COc1ccc(-c2cc(NC(C)=O)c3ncc(-c4cc(OC)c(OC)c(OC)c4)n3c2)cn1,–,2.59 µM (active)
CCN(CC)S(=O)(=O)c1ccc2c(c1)c(=O)c(C(=O)N1CCN(c3cccc(Cl)c3)CC1)cn2C,-62.1,–
CCOC(=O)C(Cc1ccccc1)NC(=O)CCc1c(C)nc2c(c(C)nn2-c2ccc(C)c(C)c2)c1C (centres undefined),-29.9,–
COc1ccc(C(=O)COC(=O)CNC(=O)c2cccs2)cc1Br,6.66,–
O=C(Nc1cccc(Cl)c1)OCc1ccccn1,-0.874,–
CC(C)Nc1ccc(-n2nc3ccccc3[n+]2[O-])cc1,11.5,–
Cc1cn([C@H]2C[C@H](O)[C@@H](/C=C/C(=O)NCCCc3ccccc3)O2)c(=O)[nH]c1=O,9.83,–
O=C1CSC(c2ccc(Cl)cc2)N1 (centres undefined),-5.3,–
O=C1OCCOC2CCCc3oc(-c4ccccc4)c1c32 (centres undefined),-12.7,–
OC(COc1cccc2ccccc12)CN1CCN(c2ccccn2)CC1 (centres undefined),-29.9,–
CC(=O)N1Cc2cc(C(=O)NCc3cccc(F)c3)nc(-c3cccc(C4=CCCC4)c3)c2[C@H]1CCO,–,18.4 µM (active)
COc1cc(/C=N\NC(=O)C2C(=O)NCC2c2ccccc2)cc(OC)c1O (centres undefined),9.54,–
CN(c1ccccc1)S(=O)(=O)c1cccc(C(=O)NNC(=O)c2ccncc2)c1,-10.2,–
CN(C)c1ccc(NC(=O)CSc2n[nH]c(-c3ccco3)n2)cc1,0.483,–

Structure (SMILES),"activity change, negative = growth inhibition [%]",Potency
NC(=O)c1ncn([C@@H]2O[C@H](CN=C3NS(=O)(=O)c4ccccc43)[C@@H](O)[C@H]2O)n1,-10.6,–
O=C(CSc1ccccn1)N1CCN(S(=O)(=O)c2ccc(Cl)cc2)CC1,-6.31,–
CCCCc1cc(=O)oc2c(C)c(OCC(=O)N3CCC(C(N)=O)CC3)ccc12,1.82,–
CCCn1c2ccccc2c2cnn(CC(=O)NCC3CCN(Cc4ccc(C)cc4)CC3)c(=O)c21,–,20.6 µM (active)
Cc1ccccc1N(C(=O)CNC(=O)c1cccs1)C(C(=O)NC1CCCC1)c1ccncc1 (centres undefined),0.575,–
COc1ccc(Cl)cc1NC(=O)CSc1nc(-c2cccs2)cc(C(F)(F)F)n1,–,23.1 µM (active)
CCOc1ccc(N(CC(=O)NC2CCCCCC2)S(=O)(=O)c2c(C)[nH]c(=O)[nH]c2=O)cc1,10.3,–
O=C1CCN(Cc2ccc([N+](=O)[O-])cc2)CCN1[C@H](CO)Cc1ccccc1,-9.24,–
COc1cc(C(=O)OCC(=O)N(CC(C)C)C2CCS(=O)(=O)C2)ccc1OCC(C)C (centres undefined),-4.05,–
CC(=O)Nc1cc(C(=O)NCc2ccc(F)cc2Cl)ccc1Sc1ccc(Cl)cc1,–,20.6 µM (active)
COc1ccccc1OCC(=O)O/N=C(\N)c1ccccn1,-15.9,–
ONC(=Nc1ccc(Cl)cc1)c1ccccc1Cl,-27.7,–
CC(C)(C)c1ccc(C(=O)NNC(=O)Cc2ccccc2)cc1,-27.1,–
CCCCC12CN3CC(C)(CN(C1)C3c1ccc(O)c(OC)c1)C2=O (centres undefined),-2.88,–
Cc1ccc(S(=O)(=O)NCC(=O)N(CC(=O)NCC2CCCO2)c2cccc(F)c2)cc1 (centres undefined),-1.7,–
COC(=O)Nc1ccc(S(=O)(=O)Nc2cc(OC)nc(OC)n2)cc1,3.17,–
Cc1cccc(C(=O)NNC(=O)c2cccc([N+](=O)[O-])c2)c1,6.1,–
CCC(=O)Nc1nc2ccccc2n1Cc1ccccc1C,–,14.6 µM (active)
CCN1CCc2nc(NC(=O)c3cc(F)c(F)cc3Cl)sc2C1,3.07,–
CC(C)CC(=O)NC(=S)Nc1cc(C(=O)O)ccc1Cl,-1.14,–
Cc1ccccc1C#CC1=CC(=O)CC(C)(C)C1,–,20.6 µM (active)
C=CCN(CC=C)S(=O)(=O)c1ccc(C(=O)Nc2sc3c(c2C(N)=O)CCCCC3)cc1,–,13 µM (active)
O=C(Oc1ccccc1Cl)c1ccc(N2CCOCC2)c([N+](=O)[O-])c1,-13.1,–
CCOCCOCCC(C(=O)O)P(=O)(c1ccccc1)c1ccccc1 (centres undefined),-9.55,–
CC(=O)NC(Cc1ccccc1)C(=O)NC1CCN(c2ncccc2[N+](=O)[O-])CC1 (centres undefined),5.47,–

Structure (SMILES),"activity change, negative = growth inhibition [%]",Potency
S=c1[nH]nc(NCCc2ccccc2)s1,-3.43,–
COc1ccc(/C=C(\NC(=O)c2ccc(OC)c(OC)c2)C(=O)NCCc2c[nH]c3ccccc23)cc1,-1.48,–
CSc1ccc(CCNC(=O)CS(=O)(=O)Cc2nc(-c3ccccc3F)oc2C)cc1,-0.97,–
Cc1ccc(/C=N/NC(=O)CNC(=O)COc2ccccc2)o1,-0.282,–
COc1ccc2c(c1OC)C(=O)OC2c1c(O)nc(SC)n(-c2ccccc2)c1=O (centres undefined),0.164,–
CCC1(C(=O)c2ccccc2)C(c2cccc([N+](=O)[O-])c2)C1(C(=O)OC)C(=O)OC (centres undefined),–,23.1 µM (active)
O=C(CN1C(=O)NC2(CCCCCC2)C1=O)NCc1cccs1,-0.308,–
COCc1nnc(NC(=O)c2ccc3c(c2)OCO3)s1,2.7,–
CCOc1ccc(OCC(=O)Nc2c3c(nn2C(C)(C)C)CS(=O)(=O)C3)cc1,1.51,–
CCOC(=O)Nc1ccc(S(=O)(=O)N(C)C(C)C)cc1,-9.23,–
O=C1NC[C@@H](Cc2ccc(O)cc2)N(CCc2cccc(F)c2)C1=O,-0.54,–
COc1cccc(-c2nc(CS(=O)(=O)CC(=O)N3CCN(c4cc(C)ccc4C)CC3)c(C)o2)c1,–,3.26 µM (active)
O=C(c1ccc(N2CCCC2=O)cc1)N1CCN(c2ccc(C(F)(F)F)cc2[N+](=O)[O-])CC1,–,3.66 µM (active)
CC(C)CNS(=O)(=O)c1ccc(CCC(=O)NCc2ccc(Cl)cc2)cc1,-12,–
O=C(Cc1nc2ccccc2[nH]c1=O)c1ccc(Cl)cc1,-3.26,–
COc1ccc2nc(NC(=O)[C@@H]3CCCN3C(=O)c3cccs3)sc2c1,3.56,–
COCc1cc(C)nc2sc(C(=O)NC3CCCCC3)c(N)c12,-21.3,–
Cc1ccc(NC(=O)Cn2sc3ccccc3c2=O)cc1,–,4.61 µM (active)
CCC(C)NC(=O)Cn1c(=O)n(-c2ccc(Cl)cc2)c(=O)c2c3c(sc21)CCCC3 (centres undefined),-16.5,–
Nc1cccc(-c2cncc(N3CCN(Cc4ccccn4)CC3)n2)c1,-23.8,–
O=C(O)CSc1ccc(S(=O)(=O)N2CCCC2)cn1,5.59,–
NC(=O)CSc1nnc(NC(=O)c2ccc(Br)o2)s1,-8.79,–
Cc1ccc(C(=O)N/C(=C/c2cccnc2)C(=O)O)cc1,–,inactive
Cc1cc(C(=O)NNC(=S)NC(C)c2ccccc2)cs1 (centres undefined),–,23.1 µM (active)
